Source: PubChem BioAssay AID651558 (National Center for Advancing Translational Sciences (NCATS), 2012)
Among all 1,200 compounds or so, about 480 (40%) were called active. Not shown: some 29% with an inconclusive outcome. The list shows a part of the results. Unmarked numbers belong to inactive results. Calls follow the shape of the dose curve; as a rule, active = well fitted inhibition curve with a large enough effect; inconclusive = small, poorly fitted or top-dose-only effect; inactive = no such curve, though single readings can be large or run the other way.

assay: qHTS Assay to Find Inhibitors of Chronic Active B-Cell Receptor Signaling: Hit Validation in Primary Screen; conditions: ABC-DLBCL IkB-luc/CBR ratio luminescence, 4 h; series mostly up to 46.1 µM; activity change, negative = inhibition: at the top concentration; also: nearly all actives have a fitted effect of over 75% in size
From the text: Diffuse large B-cell lymphoma (DLBCL) is the most common category of non-Hodgkin lymphoma, with ~20,000 new cases per year in the United States. DLBCL should be regarded as a collection of different neoplasms. Microarray gene expression analysis has defined two principal types of DLBCL, named for their similarity to normal B cell stages or activation states: a germinal center B-cell (GCB) type, and an activated B-cell (ABC) type. In ABC-DLBCL, a constitutive high-level activity of the NF-kappaB family of transcription factors has been observed (1) and NF-kappaB target genes are more highly expressed in ABC primary tumors than in GCB tumors. Functional studies have shown a constitutive high-level activity of the IkappaB (inhibitor of kappa-B) kinase (IKK) complex. […] Further analysis of DLBCL primary tumors for NF-kappaB target gene expression imply that although CARD11 is required for constitutive IKK activity in all ABC-DLBCL lines, mutations in CARD11 may be the root cause of IKK activation only in lines or tumors with such mutations. In other words, CARD11 mutations may explain NF-kappaB activation in only 10% of ABC-DLBCL cases. […] This process has been termed 'chronic active BCR signaling' (CABS). The goal of this screen is to find small-molecule inhibitors of the CABS pathway found in ABC-DLBCL lines using a cell-based assay that measures IkappaBalpa stability, which has already been extensively validated in the OCI-Ly3 line (PubChem AID:445; REF: 4). […] A cell-sensor assay for I-kappa-B-alpha stabilization has been developed. The assay uses green (CBG68) and red (CBR) emitting beetle luciferases [Chroma-GloTM developed by Promega Corp.] where the green luciferase is fused to IkappaBalpha and the red luciferase is present in its native state. Both luciferase genes are stably present in the TMD8 human ABC DLBCL cell line, but their expression is under the control of tetracycline-inducible promoters. Following the addition of doxycycline to induce expression of the luciferases, the green luminescence in control cultures rises only slowly because the CBG fusion partner IkappaBalpha is targeted by IKK activity for rapid degradation. In contrast, green luminescence rises rapidly in the presence of proteasome inhibitors or IKK inhibitors. The rise in red luminescence of CBR is not affected by proteasome or IKK inhibitors, and serves as normalization for cell number and nonspecific effects. Compounds were screened as a concentration-titration series that ranged from 46 uM to 3 nM. NIH Molecular Libraries Probe Production Network [MLPCN] NIH Chemical Genomics Center [NCGC] MLPCN Grant: R03 DA031086 PI Name: Dr. R. Eric Davis
Cells were seeded in 1536-well plates at 5000 cells/4uL in IMDM medium containing 0.5% FBS, w/o phenol red, 1% penicillin/streptomycin. Then, 23 nL of compounds or DMSO were delivered to each well using a pin tool. One uL 20ng/ml doxycycline was then dispensed into white solid 1536-well plates and the plates were incubated at 37C/5% C02 in a cell incubator for 4 hrs. Then 4 uL luminescent substrate mix (in-house prepared: 150 mM Tris-Cl, pH 7.6, 3 mM MgCl2, 1% Triton X-100, 5 mM DTT, 0.2 mM CoA, 0.15 mM ATP, 5 mM D-luciferin, final concentrations) was added to each well. The plate was incubated at r.t. for 10-15 min. The plates were measured on a ViewLux plate reader for green luminescence (540/20 nm filter) and red luminescence (618/8 nm filter). The green and red luminescent signals were corrected for red and green luminescence filter overlap using previously determined filter calibration constants (determined using the procedure outlined in the Promega Technical Manual; REF 4). The %Activity was determined from the ratio of corrected green/red luminescent values. MG132 were used as control. Green luminescent and ratio %Activity was determined by normalizing to the difference in signal between basal cells (0% Activity) and cells incubated with 10 uM of the proteasome inhibitor MG-132 (100% Activity). […]
% is scaled to controls: 0 for no effect and ±100 for the full control effect; potency is read from the fitted curve at half-maximal effect.

Question: With Cc1ccc(Sc2c(CO)c(-c3ccccc3)nn2C)cc1 as the compound, how does the Potency read?
Answer: 5.17 µM (active)

Question: For C#CCOc1ccc(C2C3=C(COC3=O)Nc3cc4c(cc32)OCO4)cc1OC (stereo not given), which Potency is on record?
Answer: 0.146 µM (active)

Question: Which Potency does the source give for COc1ccc(C2=Nn3c(nnc3C3CCCCC3)SC2)cc1OC here?
Answer: 2.31 µM (active)

Question: For O=c1cc(-c2cccc(F)c2)[nH]c2ccccc12, which Potency is on record?
Answer: 3.66 µM (active)

Question: Which “activity change, negative = inhibition” value does the source give for CCOC(=O)C1C(C(=O)OC)=C(c2ccc(OC)cc2)c2ccccc2N1S(=O)(=O)C(F)(F)F (stereo not given) here?
Answer: -14%

Question: With COc1cc(C(=O)N/N=C(\C)Cc2ccccc2)cc(OC)c1OC as the compound, how does the “activity change, negative = inhibition” value read?
Answer: -14%

Question: With COc1ccc(C=C2c3ccccc3C(=O)c3ccccc32)c(OC)c1 as the compound, how does the Potency read?
Answer: 4.61 µM (active)

Question: With Cc1cccc(NC(=S)N/N=C/C(C)c2ccccc2)c1C (stereo not given) as the compound, how does the “activity change, negative = inhibition” value read?
Answer: -3.28%

Question: Which “activity change, negative = inhibition” value does the source give for Cc1cccc(NC(=S)NNC(=O)CCn2cc(C)cn2)c1 here?
Answer: -3.27%

Question: For C/C(CCC(C)C)=N\NC(=O)COc1ccccc1-c1ccccc1, which “activity change, negative = inhibition” value is on record?
Answer: -6.47%

Question: For CCCc1nc([N+](=O)[O-])c(S(=O)(=O)c2ccccc2)n1CC(C)C, which Potency is on record?
Answer: 16.4 µM (active)

Question: With Cc1ccc2[nH]c(-c3cccc(F)c3)cc(=O)c2c1 as the compound, how does the Potency read?
Answer: 4.11 µM (active)

Question: Which Potency does the source give for COc1cc(OC)cc(C(=O)NCC(=O)Nc2ccc(-c3ccccc3)cc2)c1 here?
Answer: 20.6 µM (active)

Question: For COc1ccc(C(=O)c2cc([N+](=O)[O-])ccc2N2CCOCC2)cc1, which Potency is on record?
Answer: 2.06 µM (active)

Question: With COc1cc2c(cc1OC)C(/C(C#N)=N\O)=NC(C)(C)C2 as the compound, how does the “activity change, negative = inhibition” value read?
Answer: 43.9%

Question: With Cc1cc(C)c(S(=O)(=O)Nc2ccc3c4c(cccc24)CC3)c(C)c1 as the compound, how does the Potency read?
Answer: 1.16 µM (active)

Question: For N#CC1=C2SCC(O)(c3ccccc3)N2C(=O)CC1c1cccs1 (stereo not given), which Potency is on record?
Answer: 13 µM (active)

Question: With COc1ccc(-c2nn(C)c(=O)c3ccccc23)cc1CNS(C)(=O)=O as the compound, how does the “activity change, negative = inhibition” value read?
Answer: -7.23%

Question: Which Potency does the source give for CCOc1ccc2c(c1)C(C)=CC(C)(C)N2S(=O)(=O)c1ccc(NC(C)=O)cc1 here?
Answer: 1.3 µM (active)

Question: Which Potency does the source give for NC(=O)c1c(NC(=O)CSc2nc(N)cc(=O)[nH]2)sc2c1CCCC2 here?
Answer: 9.2 µM (active)

Question: With CCN(CC)C(=S)NC(=O)c1ccc(F)cc1 as the compound, how does the “activity change, negative = inhibition” value read?
Answer: -2.9%

Question: Which “activity change, negative = inhibition” value does the source give for Cn1c(=S)[nH]c2c(c1=O)C(C)(C)Cc1ccccc1-2 here?
Answer: 1.61%

Question: Which “activity change, negative = inhibition” value does the source give for CCOc1c(Cl)cc(CNCC(C)C)cc1OC here?
Answer: -6.38%

Question: For COc1ccc(CC2(CO)CCN(Cc3cccc4nccnc34)CC2)cc1, which “activity change, negative = inhibition” value is on record?
Answer: -8.35%

Question: For N=C1SCC(=O)N1c1ncc(Cc2cccc(Cl)c2)s1, which Potency is on record?
Answer: 20.6 µM (active)

Question: For COCCNC(=S)N/N=C(\C)c1ccccc1F, which “activity change, negative = inhibition” value is on record?
Answer: -7.26%

Question: With COc1cccc(C(=O)Nc2ccc3c(cc2=O)[C@@H](NC(C)=O)CCc2cc(OC)c(OC)c(OC)c2-3)c1 as the compound, how does the Potency read?
Answer: 23.1 µM (active)

Question: With COc1ccccc1N1CCN(C(=O)c2cc(=O)c3cc(C)cc(C)c3o2)CC1 as the compound, how does the Potency read?
Answer: 1.03 µM (active)

Question: For Cc1cc2c(cc(C(=O)OCC(=O)NCc3cccs3)n2C(C)C)o1, which Potency is on record?
Answer: 8.2 µM (active)

Question: Which Potency does the source give for CCN1C(=O)C(O)(C2COC(C)(C)CC2=O)c2cc(Br)ccc21 (stereo not given) here?
Answer: 18.4 µM (active)

Question: With COc1cccc(N2CCN(C(=O)c3ccc(CS(=O)c4ccc(Cl)cc4)o3)CC2)c1 (stereo not given) as the compound, how does the Potency read?
Answer: 23.1 µM (active)

Question: Which Potency does the source give for OC[C@H]1O[C@@H](n2cnc3c(Nc4ccccc4)ncnc32)[C@H](O)[C@@H]1O here?
Answer: 7.31 µM (active)

Question: For COc1ccc(Nc2cc(C)nc(-n3nc(C)cc3C)n2)cc1, which Potency is on record?
Answer: 7.31 µM (active)

Question: For Cc1cc(C)nc(SCc2ccc(C(=O)N/N=C/c3cccnc3)cc2)n1, which “activity change, negative = inhibition” value is on record?
Answer: 31.9%

Question: With Cc1c(/C=N\NC(=O)C2COc3ccccc3O2)c2ccccc2n1C (stereo not given) as the compound, how does the Potency read?
Answer: 2.59 µM (active)

Question: For COc1ccccc1OCCCN1C(=O)C(=O)c2cccc(C)c21, which “activity change, negative = inhibition” value is on record?
Answer: -9.96%

Question: For Fc1ccc(NC(=S)N/N=C/c2ccc(F)c(F)c2)cc1, which “activity change, negative = inhibition” value is on record?
Answer: 32.7%

Question: With O=C(N1CCN(c2ccccn2)CC1)N1c2ccccc2Sc2ccccc21 as the compound, how does the Potency read?
Answer: 7.31 µM (active)

Question: With CCOC(=O)COc1cccc2c(=O)n(CC(=O)NCc3ccc(F)cc3)ccc12 as the compound, how does the Potency read?
Answer: 3.26 µM (active)

Question: With COc1ccc(CN(C)C(=O)Cn2cnc3c(NCc4ccccc4)ncnc32)cc1OC as the compound, how does the “activity change, negative = inhibition” value read?
Answer: -11.9%

Question: Which Potency does the source give for CCNC(=O)[C@H]1O[C@@H](n2cnc3c(N)nc(NCCc4ccc(CCC(=O)O)cc4)nc32)[C@H](O)[C@@H]1O here?
Answer: 0.0731 µM (active)

Question: Which Potency does the source give for CCOc1cc(/C=C(/C#N)C(=O)Nc2ccc(O)cc2)cc(Br)c1O here?
Answer: 2.06 µM (active)

Question: For Cc1cc(NC(=O)CSc2nc3ccccc3c(=O)n2C2CCCC2)no1, which Potency is on record?
Answer: 4.61 µM (active)

Question: For CCn1c2ccccc2c2cc(Nc3cc(C)nc4ncnn34)ccc21, which Potency is on record?
Answer: 16.4 µM (active)

Question: With COC(=O)Nc1nc(-c2ccccc2)c(C(=O)c2ccc(Cl)cc2)s1 as the compound, how does the Potency read?
Answer: 3.66 µM (active)

Question: With NCCNC(=O)Cc1cccc(NC(=O)Cc2ccc(Nc3ncnc4c3ncn4[C@@H]3O[C@H](CO)[C@@H](O)[C@H]3O)cc2)c1 as the compound, how does the Potency read?
Answer: 1.46 µM (active)

Question: Which Potency does the source give for O=Cc1ccccc1OCCOc1ccccc1C=O here?
Answer: 20.6 µM (active)

Question: Which Potency does the source give for O=C(CCl)Nc1cccc(S(=O)(=O)NC2=NCCCCC2)c1 here?
Answer: 8.2 µM (active)

Question: Which Potency does the source give for O=C(CSc1ncn[nH]1)Nc1nnc(-c2ccccc2)s1 here?
Answer: 0.231 µM (active)

Question: Which “activity change, negative = inhibition” value does the source give for Cc1cc(C)cc(N2CC(O)=C(c3nc4ccccc4c(=O)[nH]3)C2=N)c1 here?
Answer: -26%
